Experimental data from PubChem BioAssay AID463173 (ICCB-Longwood Screening Facility, Harvard Medical School, 2010).
About 4,300 (8.3%) of roughly 52,000 compounds were called active. Rule as the data show it: active = survival mostly below about 52% (no sharp cut-off); inactive = mostly above about 56%. Shown is part of a subset that was picked to be rich in actives.

system: DeltatarO mutant; test: growth inhibition of S. aureus wild type versus tarO mutant, primary screen, teichoic acid synthesis inhibitors, RN4220, OD600 (AID 463173); details: OD600, 18 h, active compounds read low, screened at 18.75 µg/mL (by protocol)

SMILES	survival
Cc1cccc(-c2nc(SCC(=O)Nc3ccc4c(c3)OCO4)c(-c3ccccc3)[nH]2)c1	40% (active)
COc1ccc(Nc2cc(C(=O)NCCCN(C)C3CCCCC3)c3ccccc3n2)cc1	97% (inactive)
CCn1c(=O)cc(OCC(=O)NCc2ccccc2Cl)c2ccccc21	40% (active)
CC1CCc2nc3ncn(Cc4ccccc4C#N)c(=O)c3cc2C1 (stereo not drawn)	81% (inactive)
Cc1cccc2sc(N(Cc3cccnc3)C(=O)CCS(=O)(=O)c3ccccc3)nc12	89% (inactive)
CCc1c(C)sc2c1CCN(C(=O)Nc1ccccc1C(=O)OC)C2c1ccc(OC)cc1 (stereo not drawn)	92% (inactive)
O=c1c2oc3ccccc3c2n(Cc2ccccc2)c(=O)n1Cc1ccco1	95% (inactive)
CC(=O)Nc1ccc(/C=C/c2nc(-c3ccccc3O)n(-c3ccccc3)n2)cc1	84% (inactive)
Cc1cc(C)cc(OC(=O)c2cc(-c3ccc(Cl)cc3)on2)c1	94% (inactive)
Cc1ccc(OCC(=O)Nc2ccc(-c3nc4ccccc4o3)cc2)c(C)c1	63% (inactive)
Cc1cccc(CSc2ccc(-c3cccs3)nn2)c1	79% (inactive)
Cc1ccc(C(=O)Nc2c(-c3ccccc3)nc3ccccn23)cc1	40% (active)
COc1ccc2c(c1)-c1nc(NC(=O)c3ccc(OC)c(Br)c3)sc1CC2	59% (inactive)
CCc1ccc(-n2nc(C)c3c(C(=O)Nc4cc(C)ccc4C)cc(C)nc32)cc1	60% (inactive)
CCCn1cnc2cc(NCc3ccccc3OCC)ccc21	35% (active)
O=C(/C=C/c1ccccc1)Nc1cc(-c2nc3cc(Cl)ccc3o2)ccc1Cl	46% (active)
CC1=C(c2ccc(C(C)C)cc2)S(=O)(=O)N=C1N1CCC(C(=O)NCc2ccc(C)o2)CC1	67% (inactive)
COc1cccc(C(C(=O)NCc2ccccc2)N(C(=O)Cn2nnc3ccccc32)c2cccc(C(C)=O)c2)c1 (stereo not drawn)	44% (active)
O=C(CSc1nc2c(oc3ccccc32)c(=O)n1Cc1ccco1)Nc1cccc(Cl)c1	62% (inactive)
COc1ccc(-c2cc(C(F)(F)F)n3nc(C(=O)O)c(Cl)c3n2)cc1OC	70% (inactive)

SMILES	survival
Cc1ccc(S(=O)(=O)CC(=O)N2CCN(c3nc4c(F)cccc4s3)CC2)cc1	-5% (active)
COc1ccc(-c2nc3c4ccccc4n(CC(=O)Nc4cc(F)ccc4F)c(=O)n3n2)cc1	84% (inactive)
C=C(C)Cn1c(SCC(=O)c2ccc(Br)cc2)nc2sc3c(c2c1=O)CCCC3	50% (inactive)
COc1ccccc1Cc1nc2ccccc2nc1SCC(=O)N(C)c1ccc(F)cc1	83% (inactive)
COC(=O)c1cccc2c1NC(c1cccnc1)C1CC=CC21 (stereo not drawn)	101% (inactive)
CN(C)CCNC(=O)CCCn1c(=O)c2cccn2c2ccccc21	64% (inactive)
COc1ccc(-c2cc(C(=O)NCCc3ccccc3)c3c(-c4ccccc4)[nH]nc3n2)cc1	87% (inactive)
Cc1ccc2[nH]c3c(=O)n(CC(=O)NC(C)C)ncc3c2c1	6% (active)
Cc1ccc(OCCSc2nc3ccccc3n2CC(=O)N2CCOCC2)cc1	96% (inactive)
CCc1ccccc1NC(=O)Cn1nnc(C(=O)NCc2ccccc2Cl)c1N	20% (active)
Cn1nnc2c(NCc3ccc(Cl)cc3)ncnc21	81% (inactive)
COc1ccc(NC(=O)c2ccc3c(c2)nnn3C2CCCC2)cc1Cl	88% (inactive)
CCOC(=O)c1cnc2c(C)c(C)ccc2c1NCCCCCO	84% (inactive)
O=S1(=O)N=C(Nc2cccc(C(F)(F)F)c2)c2ccccc21	53% (inactive)
O=S(=O)(NCCS(=O)(=O)N1CCN(c2ccccc2)CC1)c1ccc(Br)cc1	91% (inactive)
COc1ccc(S(=O)(=O)N2CCN(S(=O)(=O)c3ccccc3)CC2)cc1	87% (inactive)
Cc1ccc(CSc2n[nH]c(-c3ccccc3O)n2)cc1	62% (inactive)
O=C(c1cccc(F)c1)N1CCC(c2c[nH]c3ccccc23)(c2c[nH]c3ccccc23)CC1	86% (inactive)
CCOc1ccc(NC(=O)c2c(NC(=O)c3ccncc3)sc3c2CCC(C(C)(C)C)C3)cc1 (stereo not drawn)	113% (inactive)
COc1ccc(NC(=O)c2cc3c(=O)n(Cc4ccco4)ccc3nc2C)c(OC)c1	81% (inactive)

SMILES	survival
Cc1ccc(S(=O)(=O)N2CCc3cc(C(=O)NCCc4ccccc4)ccc32)cc1	104% (inactive)
Cc1ccc(NC(=O)CCS(=O)(=O)c2ccc3nc(C)sc3c2)cc1	34% (active)
Cc1cccc(N2CCN(C(=O)c3nn(C)c4c3CS(=O)(=O)c3ccccc3-4)CC2C)c1 (stereo not drawn)	71% (inactive)
COc1ccc(C)cc1NC(=O)Cc1ccc(NC(=O)N2CCCCc3ccccc32)cc1	67% (inactive)
CC(C)c1ccc(-c2nnn(CC(=O)OC3CCCCC3)n2)cc1	87% (inactive)
Cc1ccc(Nc2c(-c3cccnc3)nc3ccc(Br)cn23)cc1	80% (inactive)
CC(=O)N1CCc2c(sc3c2c(=O)n(CCc2ccccc2)c(=O)n3CC(=O)Nc2ccccc2F)C1	55% (inactive)
CCN(CC)c1ccc(NC(=O)C(NS(=O)(=O)c2cccs2)C(C)C)c(C)c1 (stereo not drawn)	141% (inactive)
COc1ccc(NC(=O)CN2C(=O)CSc3ccc(S(=O)(=O)N(C)C)cc32)cc1Cl	74% (inactive)
CCCn1c(N)nc2c1c(=O)[nH]c(=O)n2C	71% (inactive)
COc1ccc(-c2nc3cccc(C)n3c2NC(C)(C)C)cc1O	109% (inactive)
CC1CCN(S(=O)(=O)c2cc3c4c(c2)CC(=O)N4CCC3)CC1	102% (inactive)
Cc1ccc(S(=O)(=O)Cn2nnnc2CN(Cc2ccco2)Cc2cccs2)cc1	61% (inactive)
COc1ccc(CN(Cc2ccco2)c2cnc(S(C)(=O)=O)nc2C(=O)Nc2ccc(F)cc2)cc1	49% (inactive)
Cc1ccc(Cl)cc1-n1c(=O)cc(N2CCN(c3ccc(F)cc3)CC2)[nH]c1=O	70% (inactive)
Cc1c(C(=O)Nc2ccccc2)sc2nc(-c3cc4cc(Cl)ccc4oc3=O)[nH]c(=O)c12	45% (active)
CCn1c(=O)c2cc(C(=O)Nc3cccc(C(F)(F)F)c3)sc2c2ccccc21	84% (inactive)
Cc1oc2c(c(C)cc3oc(=O)c(CC(=O)NCc4ccc(F)cc4)c(C)c32)c1C	89% (inactive)
